Test results published in ChEMBL document CHEMBL3988442, “University of Dundee, Small-Polar-MMV Screening Library” (2021).
The campaign covered roughly 53,000 compounds. About 900 (1.7%) showed an effect of 50% or more. Only a selection was taken, and strong results are over-represented in it overall.

tested on: Mycobacterium tuberculosis; assay: Cornell - Phenotypic assay to identify agents that inhibit growth of Mycobacterium tuberculosis; type: functional; design: scale not given: direction of the effect not stated beside the values; details: 10 mM as filed; unlikely as a test dose

| SMILES | Percent Effect [%] |
| --- | --- |
| Nc1nc2c(s1)C(c1c(F)cccc1Cl)CC(=O)N2 (centres undefined) | 103.5 |
| O=C(c1cnccn1)N1CCC(Oc2ncccc2Cl)CC1 | 13.63 |
| COCCN1CC2(CCN(C(=O)c3ccno3)CC2)c2ccccc21.O=C(O)C(F)(F)F | -25.4 |
| Cc1cc(NC(=O)NCc2nccn2C)ccc1OC(C)C | 35.97 |
| CCc1nnc(CS(=O)(=O)c2ccc(C)c(C)c2)n1C | -14.67 |
| COCCNc1nc(-n2nc(C)cc2C)nc2sc3c(c12)CCCC3 | -12.48 |
| Cc1ccccc1C(=O)N1C[C@@H](O)[C@H](N2CCOCC2)C1 | 51.24 |
| Cc1ccccc1CN1C[C@@H](C(=O)N2CCCCO2)C[C@H]2OCC[C@H]21.O=C(O)C(F)(F)F | 19.61 |
| CN(C)C(CNC(=O)c1nc(N2CCCC2)ncc1Cl)c1ccco1 (centres undefined) | 22.7 |
| CNc1cccc(C2CN(C(=O)CNS(C)(=O)=O)CCO2)n1 (centres undefined) | -23.18 |
| Cc1noc(NC(=O)c2ccc(Br)cc2)n1 | 106.9 |
| CSCC[C@H](NC(=O)Cn1ccc2c(Br)cccc21)C(=O)O | 5.043 |
| Cc1cc(OCC(=O)NC(C)c2ccc(N3CCOCC3)cc2)no1 (centres undefined) | 4.093 |
| O=C(COc1ccccc1)N1CCCC1c1ccc[nH]1 (centres undefined) | 85.82 |
| c1ccc(-c2nnc(CN3C[C@@H]4CC[C@H](C3)N(CC3CCC3)C4)o2)cc1 | 34.96 |
| O=C(c1cccc(-n2cnnc2)c1)N1C[C@@H](O)[C@H](N2CCOCC2)C1 | 40.33 |
| CC1CCCN(C(=O)c2ccc(-c3ccco3)o2)C1 (centres undefined) | 79.8 |
| Cc1nnc(CN(Cc2ccc3c(c2)OCO3)C2CCCCC2)o1 | 52.33 |
| C[S+]([O-])c1nncn1CC(=O)c1ccc(Cl)c(Cl)c1 (centres undefined) | 51.67 |
| CCc1ncnc(N2CCOCC2C2CC2)c1F (centres undefined) | 0.2478 |
| COc1cccc(Nc2nc(-c3ccncc3)nc3c2CNCC3)c1.Cl | -3.556 |
| Cc1csc(N2CCCN(C(=O)c3csc(C)n3)CC2)n1 | 20.78 |
| CCC(CN1CCCC1)n1cncc1-c1cnn(Cc2ccccc2)c1.Cl (centres undefined) | 36.43 |
| COC(=O)c1sccc1S(=O)(=O)N1CCC(Oc2ncccc2Cl)CC1 | 63.53 |
| Fc1cccc(N2CCCC3(CN(Cc4ccco4)CCO3)C2)c1.O=C(O)C(F)(F)F.O=C(O)C(F)(F)F (centres undefined) | 14.41 |
| CC(=O)NCC1CCN(c2ccnc3ccc(Br)cc23)CC1 | 9.267 |

| SMILES | Percent Effect [%] |
| --- | --- |
| COC(=O)C1CCN(C(=O)c2ccc(N(C)S(C)(=O)=O)c(C)c2)CC1 | -22.29 |
| Cc1cc(NS(=O)(=O)c2ccccc2F)ccc1-n1cccc1C(=O)O | 63.88 |
| CCOC(C)c1nc(Cn2cc(-n3cccc3)cn2)cs1 (centres undefined) | 56.69 |
| Cc1ncncc1C(=O)N1CCOC(C(=O)NC2CCCC2)C1 (centres undefined) | -44.04 |
| COCCC1(CNC(=O)Nc2ccc(-n3nccn3)cc2)CCC1 | 32.79 |
| Clc1cccc(-c2cccc(N3CCC(NC4CCOCC4)CC3)c2)c1 | 72.63 |
| CSCc1ccc(N2CCN(c3ccc(Cl)cn3)CC2)nc1 | -11.59 |
| CO[C@@H]1CN(C)S(=O)(=O)[C@@]12CCN(Cc1ccccc1)C2 | 9.469 |
| Cn1ncc(Cl)c1C(=O)N1CCc2nc3sccc3c(=O)n2CC1 | -13.36 |
| CNC(=O)C1Cn2ccnc2C2(CCN(C(=O)NC3CCCC3)CC2)O1 (centres undefined) | 14.23 |
| Cc1cc(C)n(C2CN(Cc3noc(C4CC4)n3)C2)n1 | 7.043 |
| COc1cccc(Cn2[nH]c(C)c3c(NC(=O)C(C)OC)nnc2-3)c1 (centres undefined) | 19.31 |
| Cc1nn(C)c(N2CCOCC2)c1CNC1CCCCNC1=O (centres undefined) | -11.46 |
| COc1cccc(CN2CCCCCC2c2cccc(F)c2)c1O (centres undefined) | 45.8 |
| Cc1cccc(OCc2ccc(C(=O)N3N=CCC3(O)C(F)(F)F)o2)c1 (centres undefined) | 29.06 |
| CC1(c2ccccc2)CCCN(Cc2cncn2C2CCCC2)C1 (centres undefined) | 105.1 |
| CN1CCCC(c2ccc(N3CCOCC3)cn2)C1.Cl (centres undefined) | 35.11 |
| CCOc1cccc(NC(=O)c2cc(C)on2)n1 | 7.843 |
| O=C(O)c1cc(NS(=O)(=O)c2ccccc2F)ccc1N1CCSCC1 | -53.64 |
| O=S(=O)(N1CCCCC1)N1CCC(Oc2cnccn2)CC1 | 20.22 |
| CCOCCNC1(c2ccc(Cl)cc2)CCOCC1 | -7.005 |
| NC(=O)NCC(=O)N1CCCC(OCc2cccnc2)C1 (centres undefined) | -45.31 |
| CCNC(=O)C1CCN(c2nccc(C3CCCC3)n2)C1 (centres undefined) | 13 |
| CCc1cc(N(C)Cc2ccnc(C)c2)n2nc(C)c(C)c2n1 | -23.54 |
| O=S(=O)(NC1CCC2(CC1)OCCO2)c1ccccc1Br | 9.266 |
| CC(C)n1ccc2c(NC(=O)c3n[nH]c4c3CCC4)cccc21 | 48.39 |

| SMILES | Percent Effect [%] |
| --- | --- |
| COc1cc(NCc2cccnc2)c(-c2nn[nH]n2)cc1OC | -25.93 |
| CCC1c2ccc(C)n2CCN1C(=O)Cn1cnc2sc(C)cc2c1=O (centres undefined) | 27.93 |
| CN(CCc1nccs1)C(=O)C1(C#N)CCCCC1 | 25.08 |
| COc1cccc(CNC(=O)c2ccccc2-n2cnc(CN)c2)c1 | -31.51 |
| CCCNC(=O)NC(=O)CNc1c(F)cccc1N1CCCC1 | -0.2754 |
| Cc1cc(CN2CCN(CC3CC3)[C@@H]3CS(=O)(=O)C[C@@H]32)cc(C)c1O | 106.4 |
| CC1(C(=O)NCCCOc2ccccc2F)CC(=O)N2C=CC=CC2=N1 (centres undefined) | 24.68 |
| Cc1nc[nH]c1CNCc1cccnc1N(C)C1CCCCC1 | -125.1 |
| Fc1cccc(N2CCCC3(CN(Cc4cccnc4)CCO3)C2)c1.O=C(O)C(F)(F)F.O=C(O)C(F)(F)F.O=C(O)C(F)(F)F (centres undefined) | 54.92 |
| CCOCC(O)CN1CCN(C(=O)c2ccncc2)CC1 (centres undefined) | 18.36 |
| O=C(c1cc(-n2cccn2)ccn1)N(CC(F)(F)F)C1CCCC1 | 17.65 |
| O=C(O)c1ccc(S(=O)(=O)Nc2c(F)cccc2-n2cccn2)cc1 | 7.087 |
| CC1Cc2ccccc2N1Cc1occc1C(=O)NCC(=O)N(C)C (centres undefined) | 0.4209 |
| COC1(CNC(=O)CCCc2ccccc2)CCSC1 (centres undefined) | -5.448 |
| O=C(NCc1ccco1)[C@@H]1CCO[C@@H]2CCN(c3ncccn3)C[C@@H]21.O=C(O)C(F)(F)F | -22.51 |
| CC(C)Cn1ccnc1CNC(=O)N1CCCC1CN1CCOCC1 (centres undefined) | 7.761 |
| OCC1CN(Cc2nc(C(F)(F)F)cs2)c2ccccc2O1 (centres undefined) | 105.7 |
| Cc1nc(NCC2CCOCC2)cc(C2CCN2S(C)(=O)=O)n1 (centres undefined) | 10.58 |
| COc1ccccc1-c1nnc2n1NC(N)=C(C#N)S2 | 6.444 |
| Cc1cc(-c2ccc(=O)n(CCNC(=O)C3CCCCC3)n2)c(C)o1 | 6.455 |
| Cc1nc[nH]c1CN1CCN(C(=O)C2(C)CC2)[C@H]2CS(=O)(=O)C[C@H]21 | 10.63 |
| Cc1nn(C)cc1-c1cc(C(F)(F)F)nc(NC2CCN(C)CC2)n1 | 11.83 |
| Cc1nc(O)cc(C2(C)CCCNC2)n1.Cl (centres undefined) | 37.37 |
| Cc1cccc(COc2ccc(C(C)NC(=O)CNC(N)=O)cc2)c1 (centres undefined) | 14.07 |
| OCC(CO)N1CCCC(Cc2ccnc(Nc3ccccn3)c2)C1 (centres undefined) | 10.34 |
| COc1ccc(NC(=O)CNc2cccc3c2CCCC3)c(OC)c1 | 76.54 |

| SMILES | Percent Effect [%] |
| --- | --- |
| CCNC(=O)c1ccc(NC(=O)N(C)Cc2cccn2C)c(C)c1 | 26.39 |
| COC1COC2(CCN(Cc3ccc4ccccc4n3)CC2)C1.O=C(O)C(F)(F)F.O=C(O)C(F)(F)F (centres undefined) | 14.78 |
| COCCC(=O)N1Cc2nc3c(C)c(-c4cccs4)nn3c(O)c2C1 | 39.74 |
| Cc1ccc(-c2nc(CN3CCn4c(C)nnc4C3)co2)cc1 | -23.96 |
| Cn1ncc2c1NC(=O)CC2c1cc(Cl)ccc1F (centres undefined) | 13.85 |
| Cc1ccc(CSc2ncc(Br)c(C(=O)O)n2)cc1 | 1.969 |
| CCS(=O)(=O)N1CCc2ccc(NC(=O)NCCc3ccccc3)cc21 | 30.28 |
| CC(C)c1ccc(S(=O)(=O)N2CSCC2C(=O)NCC(F)(F)F)cc1 (centres undefined) | 11.48 |
| COC(=O)C1CCN(C(=O)c2nnc3ccc(Cl)cc3n2)CC1 | 106.2 |
| COCc1nc(C2CCN(Cc3ncc[nH]3)CC2)no1 | -22.72 |
| Cc1nc(C)c(C(C)NCc2c(C)nn(CC(C)C)c2N(C)C)s1 (centres undefined) | 102.6 |
| CN(C)CCNC(=O)c1ccn(-c2ccc3ccccn23)n1.O=C(O)C(F)(F)F | 12.93 |
| COc1ccc2c(c1)C(=O)N(C)C1(CCN(C(=O)OC(C)(C)C)CC1)N2 | 105.8 |
| CC(C)n1ccc(CN2CCN(c3cc(NC4CC4)nc(N)n3)CC2)c1 | 13.37 |
| OC1(CN2CCCC(Cn3cncn3)C2)CCCCC1 (centres undefined) | 2.144 |
| Cc1oc(-c2ccsc2)nc1CC(=O)NCC(C)(C)CN(C)C | 3.653 |
| CNc1oc(COc2ccc3c(c2)OCO3)nc1C#N | -5.351 |
| CC(C)CCc1n[nH]c(C(=O)O)c1Br | 50.18 |
| Cc1cnc(CCNC(=O)NCCc2ccc(O)cc2)s1 | 16.98 |
| CN(C)CCn1c(=O)oc2ccc(NC(=O)CSc3ccccc3)cc21 | 68.34 |
| C[C@H](NC(=O)N1CCN(c2ccc(Cl)cc2)CC1)C(=O)N1CCSCC1 | 11.26 |
| Cc1cc(O)cc(C2CCCN2C(=O)c2ccn(C)n2)n1 (centres undefined) | -43.03 |
| COc1cccc(CCC2CCCN(C(C)=O)C2)c1 (centres undefined) | 19.46 |
| CN(Cc1nc(C(F)(F)F)cs1)C(=O)CCc1ccccn1 | 3.481 |
| CC(C)Cn1nc(-c2ccc(C(=O)O)cc2)cc1-c1ccc(F)cc1 | 92.09 |
| Cc1c(CN2CCOCC2)c(O)n(CCO)c(=O)c1C#N | -84.89 |
